Active and inactive are the calls of the source. How the source made its calls: active means hit-call score of the fitted dose curve at least 0.9, where 1 is the maximum; inactive means score below 0.9.
read-out: Insulin Like Growth Factor 1 (IGF1), IGF1 (gene 3479); experiment: LTEA_HepaRG_IGF1: Life Technologies and Expression Analysis (LTEA) Assay for Insulin Like Growth Factor 1 (IGF1) using HepaRG (AID 2283506); conditions: mRNA level, 48 h; actives raise or lower the signal
Experimental: LTEA_HepaRG is a cell based, multiplexed-readout assay that uses HepaRG, a human liver cell line, with measurements taken at 48 hours after chemical dosing on a 96-well plate.LTEA_HepaRG_IGF1 is one of 102 assay component(s) measured in the LTEA HepaRG cell culture assay. It is a marker of Cell proliferation, survival, death.Data from the assay component LTEA_HepaRG_IGF1 was analyzed into 1 endpoint. This assay endpoint, LTEA_HepaRG_IGF1, was analyzed with bidirectional fitting relative to DMSO as the negative control and baseline of activity. Using a type of inducible reporter, measures of mRNA induction for gain or loss-of-signal activity can be used to understand regulation of transcription factor activity. To generalize the intended target to other relatable targets, this assay endpoint is annotated to the growth factor intended target family, where the subfamily is insulin-like.
A total of 1060 chemcials from the ToxCast library were tested in eight-point concentration-response experiments. Cell culture and cytotoxicity assays were conducted at Thermo Fisher Scientific's Custom Services facility (Madison, WI). A single lot of human HepaRG cells (Thermo Fisher Scientific, Frederick, MD) was used for the cell culture experiments. 96-well format collagen type I coated plates of human HepaRG cells were prepared using established methods. Briefly, cryopreserved HepaRG cells were thawed, plated at a density of approximately 100,000 cells/well in HepaRG Thaw, Plate, and General Purpose media (HPRG770, Thermo Fisher Scientific), and incubated for 48 hours. 0.5% DMSO was selected as vehicle control to balance the requisite need of DMSO in HepaRG cultures to maintain differentiation (for example, baseline metabolism, proportions of hepatocytes vs. cholangiocytes), while enabling further hepatic receptor pathway activation (for example, PXR and CAR) in response to chemical exposure. 48 hours after plating, the culture medium was replaced with HepaRG Serum-Free Incudtion Media. Cells were exposed to each test chemical in duplicate and maintained in CO2 incubators for another 48 hours. Chemical plates were thawed to room temperature and 200x concentrations of treatment groups were prepared. 8-point conentration-reponse curves were made with the highest exposure at 100 uM, followed by half-log dilutions, all in 0.5% DMSO. Each test plate contained variouse controls, induction positive controls (1mM phenobarbital), cytotoxicity positive controls ([…] aflatoxin B1), vehicle controls (0.5% DMSO), and total lysis controls (0.5% DMSO). Cell morphology images were taken using an Essen IncuCyte FLR automated microscope, with six 96-well plates imaged in about 24 minutes. Images were captured and exported and JPEG files. Spent culture media was transfered to black-well plates for the LDH assay, and remaining media was sorted at -80 C for later use. Cells were treated with RLT buffer and frozen until shipped for gene expression analysis. Total RNA was isolated from the cell suspension in 75 uL of Buffer RLT (Qiagen, Germantown, MD 20874) by Quintiles/Expression Analysis (Durham, NC) using a custom isolation procedure. Total RNA from each plate well was transferred to a preamplification plate. Fluidigm's 96.96 Dynamic ArrayTM (Fluidigm, Amsterdam, the Netherlands) technology was used for gene expression analyses by quantitative reverse transcription polymerase chain reaction (qRT-PCR, performed by Quintiles/Expression Analysis, Durham, NC)89. Standard TaqManTM Assays (Applied Biosystems/ThermoFisher Scientific, Foster City, CA) were used to assess the expression of 93 genes selected based on their selectivity and sensitivity to important hepatic receptors known to be modulated by environmental chemicals; importance in human hepatocyte functionality; and hepatotoxicity. […]

Structure (SMILES)	outcome	AC50
CCCCCCCC/C=C\CCCCCCCC(=O)OC[C@@H](O)[C@H]1OC[C@H](O)[C@H]1O	inactive	–
Cn1cc[nH]c1=S	inactive	–
CCN(CC)C(=S)SSC(=S)N(CC)CC	inactive	–
CCCCCCCCN(C)C	inactive	–
OC[C@H]1O[C@@](CO)(O[C@H]2O[C@H](CO)[C@@H](O)[C@H](O)[C@H]2O)[C@@H](O)[C@@H]1O	inactive	–
CCc1ccc(O)c(C(C)(C)C)c1	inactive	–
C=CN1CCCC1=O	inactive	–
OC(CCl)CCl	inactive	–
Cc1nccn1-c1ccc(Sc2cccc(C3(C(N)=O)CCOCC3)c2)cc1	–	7.82 µM (active)
CCCc1ccccc1	inactive	–
CCn1nc(C)c2c1C(=O)NCC(c1ccc(O)cc1)=N2	inactive	–
CC(C)c1nnc2ccc(-c3ocnc3-c3cc(F)ccc3F)cn12	–	66.1 µM (active)
c1ccc2cc3ccccc3cc2c1	inactive	–
O=c1[nH]cnc2c1ncn2[C@H]1CC[C@@H](CO)O1	inactive	–
CCOC(N)=O	inactive	–
CCc1cccc(CC)c1N	inactive	–
NC(=O)NN=Cc1ccc([N+](=O)[O-])o1	–	9.92 µM (active)
O=S(=O)(O)c1ccc(N=Nc2c(O)ccc3cc(S(=O)(=O)O)ccc23)cc1	inactive	–
CCCCCCCCCCCCCCCCOS(=O)(=O)O	–	44.2 µM (active)
NC(=O)N1c2ccccc2C=Cc2ccccc21	inactive	–

Structure (SMILES)	outcome	AC50
COc1cc(C(C)C)c2c(c1)S(=O)(=O)N(COc1cc(=O)n3cccc(OCCN4CCCCC4)c3n1)C2=O	inactive	–
CC1(C)C(=O)N(Cl)C(=O)N1Cl	inactive	–
O=C(O)c1ccc2c(c1)nc(C(=O)NC1CCN(C3CC3)CC1)n2Cc1cc(-c2ccc(Cl)s2)on1	inactive	–
NC(=O)N(O)[C@@H]1COc2cc(OCc3ccccc3)ccc21	inactive	–
O=C1CN(N=Cc2ccc([N+](=O)[O-])o2)C(=O)N1	–	50 µM (active)
CCCCC(CC)C(=O)OCCOCCOCCOC(=O)C(CC)CCCC (stereo not given)	inactive	–
NC(N)=O	inactive	–
CCCCCCCCCC	inactive	–
COCc1nnc(-c2ccc[n+]([O-])c2)n1-c1c(Cl)c(Cl)cc2[nH]c(=O)c(=O)[nH]c12	inactive	–
C[C@]12C=CC(=O)C=C1CC[C@H]1[C@@H]3C[C@@H](O)[C@](O)(C(=O)CO)[C@@]3(C)C[C@H](O)[C@@]12F	inactive	–
CCCCCCOC(=O)CC(CC(=O)OCCCCCC)(OC(=O)CCC)C(=O)OCCCCCC	inactive	–
C[C@@H](Oc1ccc(CNC(=O)c2cccnc2Oc2ccc3c(c2)OCO3)c(F)c1)C(=O)O	inactive	–
CCCCCOC(C)=O	inactive	–
Cc1ncc([C@@H](CCCCCCc2ccc3c(n2)NCCC3)CC(=O)O)cn1	inactive	–
CNC(C)=O	inactive	–
O=C(NO)C1(NS(=O)(=O)c2ccc(Oc3ccc(F)cc3)cc2)CCOCC1	–	50 µM (active)
NNC(=O)c1ccncc1	inactive	–
c1ccc(C(O[C@@H]2CCCN(CCc3ccc4c(c3)OCO4)C2)c2ccccc2)cc1	–	58 µM (active)
CC(C)C(=O)Nc1ccc([N+](=O)[O-])c(C(F)(F)F)c1	–	37.8 µM (active)
CCCCCCCC1CCC(=O)O1 (stereo not given)	inactive	–

From PubChem BioAssay (EPA / NIEHS)
